Measurements reported in PubChem BioAssay (EPA / NIEHS).
Records with an inconclusive call do not appear. Calls of active or inactive are those of the source. Rule for the calls, unless noted: active = hit-call score of the fitted dose curve at least 0.9, where 1 is the maximum; inconclusive = response in the unintended direction; inactive = score below 0.9.

Key:
[1] = ATG_TCF_b_cat_CIS: Attagene CIS-FACTORIAL HepG2 Assay for human T-Cell-Factor with beta-catenin (TCF/b-cat) (AID 2282965; active = hit-call score of the fitted dose curve at least 0.9, where 1 is the maximum; inactive = score below 0.9); conditions: HepG2 TCF/beta-catenin cis-reporter transcription, actives raise or lower the signal
Procedure, shortened: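 HepG2 cells transiently transfected with multiple cis-promoter-regulated reporter transcription units, so endogenous transcription factor activity is measured. Reporter mRNA read 24 hours after dosing by RT-PCR, fluorescent labelling and capillary electrophoresis; bidirectional fitting against DMSO.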

[2] = ATG_TAL_CIS: Attagene CIS-FACTORIAL HepG2 Assay for human TAL Basal Promoter (AID 2282966; active = hit-call score of the fitted dose curve at least 0.9, where 1 is the maximum; inactive = score below 0.9;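 note: background control endpoint measuring basal TAL promoter reporter mRNA not a specific factor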); conditions: HepG2 Attagene cis-factorial TAL promoter reporter; actives raise or lower the signal
Procedure, shortened: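 Human hepatoma HepG2 cells, transfected with promoter-regulated reporter units, were treated 24 h. Reporter transcript levels, measured through RT-PCR and capillary electrophoresis, were fitted for gain or loss relative to DMSO.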

[3] = ATG_TGFb_CIS: Attagene CIS-FACTORIAL HepG2 Assay for human Transforming Growth Factor (TGF) (AID 2282967; active = hit-call score of the fitted dose curve at least 0.9, where 1 is the maximum; inactive = score below 0.9); conditions: HepG2 Attagene CIS TGFb reporter, mRNA transcription; actives raise or lower the signal
Procedure, shortened: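 Endogenous TGFB1-linked transcription factor activity read as reporter mRNA via RT-PCR and capillary electrophoresis, 24 h after dosing transiently transfected HepG2 cells. Gain or loss of signal fitted relative to DMSO.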

[4] = ATG_VDRE_CIS: Attagene CIS-FACTORIAL HepG2 Assay for human Vitamin D Receptor Element (VDRE) (AID 2282968; active = hit-call score of the fitted dose curve at least 0.9, where 1 is the maximum; inactive = score below 0.9); conditions: HepG2 VDRE cis-reporter transcription, actives raise or lower the signal
Procedure, shortened: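 Steps: transfect HepG2 with multiple reporter transcription units; dose chemicals 24 h; isolate RNA; RT-PCR; label with 6-FAM primer extension; HpaI digest; capillary electrophoresis. Curves fitted both directions against DMSO.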

[5] = molecular target: Nuclear receptor subfamily 1 group I member 3 (Homo sapiens) (UniProt Q14994); experiment: ATG_CAR_TRANS: Attagene TRANS-FACTORIAL HepG2 Assay for human Constitutive Androstane Receptor (CAR) (AID 2282969); conditions: HepG2 Attagene TRANS-FACTORIAL CAR reporter;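 note: activators raise reporter mRNA above DMSO so AC50 marks induction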
Procedure, shortened: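 Steps: transient transfection of HepG2 with multiple GAL4-UAS reporter units; 24 h compound incubation; RNA isolation, RT-PCR, 6-FAM primer extension, HpaI digest; capillary electrophoresis. Gain-of-signal relative to DMSO negative control.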

[6] = molecular target: Estrogen receptor (Homo sapiens) (UniProt P03372); experiment: ATG_ERa_TRANS: Attagene TRANS-FACTORIAL HepG2 Assay for human Estrogen Receptor alpha (ERa) (AID 2282970); conditions: HepG2 Attagene TRANS ERa GAL4 reporter, mRNA
Procedure, shortened: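 Signal derives from fluorescence of labelled reporter PCR fragments separated by capillary electrophoresis. HepG2 cells transiently carrying multiple GAL4-UAS reporter units were treated 24 hours, and induction above DMSO baseline was fitted as activity.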

[7] = molecular target: X-box-binding protein 1 (Homo sapiens) (UniProt P17861); experiment: ATG_Xbp1_CIS: Attagene CIS-FACTORIAL HepG2 Assay for human X-box Binding Protein 1 (XBP1) (AID 2282972; active = hit-call score of the fitted dose curve at least 0.9, where 1 is the maximum; inactive = score below 0.9); conditions: HepG2 XBP1 cis-element reporter, Attagene multiplex; actives raise or lower the signal
Procedure, shortened: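 Multiplexed cis-reporter readout in transfected HepG2 liver cells. Exposure lasted 24 hours. Activity in either direction was fitted against DMSO as negative control and baseline.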

[8] = ATG_M_19_TRANS: Attagene TRANS-FACTORIAL HepG2 Assay for M19 Transcription Factor (Internal Marker) (AID 2282974); conditions: HepG2 Attagene TRANS-FACTORIAL M19 internal marker reporter
Procedure, shortened: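 24 h chemical exposure of transiently transfected HepG2 (MRTU library). RNA → oligo(dT) RT → PCR → 6-FAM labelling → HpaI cut → CE fluorescence. Positive-direction fit vs DMSO baseline; background internal-marker readout.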

[9] = ATG_GAL4_TRANS: Attagene TRANS-FACTORIAL HepG2 Assay for GAL4 (Internal Marker) (AID 2282976); conditions: HepG2 Attagene TRANS GAL4 internal marker reporter
Procedure, shortened: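 Liver HepG2 line bearing multiplexed GAL4-UAS reporter constructs; 24 h chemical treatment. Transcripts were quantified as fluorescent fragments on capillary electrophoresis after RT-PCR and HpaI cut, with activity fitted upward from DMSO.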

[10] = molecular target: Oxysterols receptor LXR-alpha (Homo sapiens) (UniProt Q13133); experiment: ATG_LXRa_TRANS: Attagene TRANS-FACTORIAL HepG2 Assay for human Liver X Receptor alpha (LXRa) (AID 2282980); conditions: HepG2 Attagene TRANS reporter, LXRa transactivation
Procedure, shortened: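 In this multiplexed TRANS system, compounds act on HepG2 cells carrying GAL4-UAS reporter units and a receptor-GAL4 fusion for 24 h. Induced reporter RNA is amplified, fluorescently labelled and sized by capillary electrophoresis, with DMSO as baseline.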

[11] = ATG_M_32_TRANS: Attagene TRANS-FACTORIAL HepG2 Assay for M32 Transcription Factor (Internal Marker) (AID 2282984); conditions: HepG2 Attagene TRANS M32 internal marker reporter
Procedure, shortened: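 After 24 h dosing of transfected HepG2 cells, total RNA was reverse-transcribed, reporter sequences PCR-amplified, 6-FAM labelled by primer extension and HpaI-digested before capillary electrophoresis. Signal increase over DMSO was fitted.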

[12] = molecular target: Transcriptional activator Myb (Homo sapiens) (UniProt P10242); experiment: ATG_Myb_CIS: Attagene CIS-FACTORIAL HepG2 Assay for human Myeloblastosis (Myb) Proto-Oncogene Transcription Factor (AID 2282986; active = hit-call score of the fitted dose curve at least 0.9, where 1 is the maximum; inactive = score below 0.9); conditions: HepG2 Attagene CIS-FACTORIAL Myb reporter transcription; actives raise or lower the signal
Procedure, shortened: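 HepG2, transient MRTU transfection (cis-element promoters, endogenous TF activity), 24 h compound exposure. Readout: reporter mRNA via RT-PCR, 6-FAM labeling, HpaI digest, capillary electrophoresis. Gain/loss fit vs DMSO.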

[13] = molecular target: Bile acid receptor (Homo sapiens) (UniProt Q96RI1); experiment: ATG_FXR_TRANS: Attagene TRANS-FACTORIAL HepG2 Assay for Farnesoid X Receptor (FXR) (AID 2282979); conditions: HepG2 Attagene TRANS FXR-GAL4 reporter transcription;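 note: hits raise reporter mRNA above DMSO so AC50 marks FXR activation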
Procedure, shortened: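 After 24 h chemical treatment of transfected HepG2 cells, GAL4-UAS reporter transcripts driven by an exogenous FXR-GAL4 fusion were measured by RT-PCR and capillary electrophoresis. Increases over DMSO were fitted.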

[14] = molecular target: Oxysterols receptor LXR-beta (Homo sapiens) (UniProt P55055); experiment: ATG_LXRb_TRANS: Attagene TRANS-FACTORIAL HepG2 Assay for human Liver X Receptor beta (LXRb) (AID 2282981); conditions: HepG2 Attagene TRANS GAL4-LXRb reporter, mRNA
Procedure, shortened: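 Measures induction of a Gal4-driven reporter transcript in HepG2 cells expressing an exogenous LXRb-Gal4 fusion. Cells are exposed to compound for 24 h before RNA isolation and RT-PCR with capillary electrophoresis detection.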

[15] = ATG_M_06_TRANS: Attagene TRANS-FACTORIAL HepG2 Assay for M06 Transcription Factor (Internal Marker) (AID 2282983); conditions: HepG2 Attagene TRANS M06 internal marker reporter
Procedure, shortened: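 Multi-reporter-transfected HepG2, 24 h treatment; reporter transcripts quantified via RT-PCR, primer-extension labelling and CE. DMSO-normalized gain-of-signal fit.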

[16] = molecular target: Hepatocyte nuclear factor 4-alpha (Homo sapiens) (UniProt P41235); experiment: ATG_HNF4a_TRANS: Attagene TRANS-FACTORIAL HepG2 Assay for human Hepatocyte Nuclear Factor 4 alpha (HNF4a) (AID 2282982); conditions: HepG2 HNF4a transactivation reporter, mRNA readout
Procedure, shortened: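 In this trans-factorial format, a chimeric HNF4a-GAL4 fusion drives a GAL4-UAS reporter in transfected HepG2 liver cells. After 24 h treatment, reporter mRNA induction is measured by RT-PCR with capillary electrophoresis, relative to DMSO.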

[17] = molecular target: Nuclear receptor subfamily 4 group A member 2 (Homo sapiens) (UniProt P43354); experiment: ATG_NURR1_TRANS: Attagene TRANS-FACTORIAL HepG2 Assay for human Nuclear Receptor Related Protein 1 (NURR1) (AID 2282985); conditions: HepG2 Attagene TRANS reporter, mRNA readout
Procedure, shortened: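 Chimeric NR-Gal4 fusion activity measured in HepG2 after 24 h treatment. Reporter transcripts detected by RT-PCR and capillary electrophoresis fluorescence; positive-direction curve fitting against DMSO.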

[18] = molecular target: Glucocorticoid receptor (Homo sapiens) (UniProt P04150); experiment: ATG_GR_TRANS: Attagene TRANS-FACTORIAL HepG2 Assay for human Glucocorticoid Receptor (GR) (AID 2282978); conditions: HepG2 Attagene TRANS GR reporter, mRNA transcription;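 note: activators score as hits since higher reporter transcript over DMSO is fitted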
Procedure, shortened: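 Transient MRTU transfection of HepG2 (GAL4-UAS reporters, exogenous NR-GAL4 chimeras), 24 h dosing. Readout: reporter transcript via RT-PCR + capillary electrophoresis fluorescence. Positive direction vs DMSO baseline.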

[19] = molecular target: Steroid hormone receptor ERR1 (Homo sapiens) (UniProt P11474); experiment: ATG_ERRa_TRANS: Attagene TRANS-FACTORIAL HepG2 Assay for human Estrogen-Related Receptor alpha (ERRa) (AID 2282971); conditions: HepG2 Attagene TRANS reporter, ERRa transactivation
Procedure, shortened: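 Signal gain relative to DMSO for an ERRa-Gal4 chimeric receptor, read as reporter mRNA by RT-PCR/capillary electrophoresis. Human HepG2 liver cells, transient multiplex reporter transfection, 24 h chemical exposure.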

Measured: AC50

Sequence of Hepatocyte nuclear factor 4-alpha (Homo sapiens) (P41235 whole entry, looked up, the tested form may be a part): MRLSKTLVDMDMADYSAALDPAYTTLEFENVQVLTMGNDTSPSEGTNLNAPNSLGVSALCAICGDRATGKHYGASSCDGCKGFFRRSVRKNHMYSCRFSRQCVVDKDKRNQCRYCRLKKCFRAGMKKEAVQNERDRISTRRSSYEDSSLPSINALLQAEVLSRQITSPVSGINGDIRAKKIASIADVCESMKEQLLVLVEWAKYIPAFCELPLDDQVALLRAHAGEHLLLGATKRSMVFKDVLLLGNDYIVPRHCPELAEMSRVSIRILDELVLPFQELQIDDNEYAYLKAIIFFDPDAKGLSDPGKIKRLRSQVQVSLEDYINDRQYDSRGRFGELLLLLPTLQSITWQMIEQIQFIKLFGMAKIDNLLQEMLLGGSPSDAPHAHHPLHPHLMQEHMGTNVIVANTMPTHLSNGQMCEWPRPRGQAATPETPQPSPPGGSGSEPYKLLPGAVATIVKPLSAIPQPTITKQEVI
Sequence of Transcriptional activator Myb (Homo sapiens) (P10242 whole entry, looked up): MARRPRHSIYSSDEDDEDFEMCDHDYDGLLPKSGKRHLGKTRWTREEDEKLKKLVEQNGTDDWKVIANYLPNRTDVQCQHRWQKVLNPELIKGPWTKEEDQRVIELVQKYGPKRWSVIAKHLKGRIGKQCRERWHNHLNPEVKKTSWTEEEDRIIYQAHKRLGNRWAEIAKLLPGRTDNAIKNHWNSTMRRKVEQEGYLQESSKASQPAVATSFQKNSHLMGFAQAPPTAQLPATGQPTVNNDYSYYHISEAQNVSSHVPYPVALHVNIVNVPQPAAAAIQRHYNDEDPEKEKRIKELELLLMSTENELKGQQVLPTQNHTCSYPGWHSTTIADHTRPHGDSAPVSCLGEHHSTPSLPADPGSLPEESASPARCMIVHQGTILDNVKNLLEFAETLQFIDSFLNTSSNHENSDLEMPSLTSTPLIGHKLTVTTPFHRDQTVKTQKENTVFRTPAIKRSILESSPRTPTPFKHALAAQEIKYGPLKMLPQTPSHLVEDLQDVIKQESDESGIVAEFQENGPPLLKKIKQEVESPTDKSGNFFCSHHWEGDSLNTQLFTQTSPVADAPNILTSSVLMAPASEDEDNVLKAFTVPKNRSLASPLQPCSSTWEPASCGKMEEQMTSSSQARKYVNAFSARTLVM
Sequence of Oxysterols receptor LXR-beta (Homo sapiens) (P55055 whole entry, looked up, the tested form may be a part): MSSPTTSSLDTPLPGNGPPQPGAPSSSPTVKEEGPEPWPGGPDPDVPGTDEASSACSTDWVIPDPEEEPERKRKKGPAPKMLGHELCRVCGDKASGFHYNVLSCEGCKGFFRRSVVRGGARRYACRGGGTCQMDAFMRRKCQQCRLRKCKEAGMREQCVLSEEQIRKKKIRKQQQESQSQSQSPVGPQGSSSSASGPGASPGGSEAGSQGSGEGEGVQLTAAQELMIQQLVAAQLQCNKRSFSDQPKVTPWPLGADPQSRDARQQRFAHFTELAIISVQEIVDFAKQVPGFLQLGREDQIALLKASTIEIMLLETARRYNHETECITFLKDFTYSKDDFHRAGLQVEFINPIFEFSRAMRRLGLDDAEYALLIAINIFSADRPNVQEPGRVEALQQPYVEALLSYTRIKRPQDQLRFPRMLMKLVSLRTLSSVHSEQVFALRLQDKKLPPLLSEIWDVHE
Sequence of Oxysterols receptor LXR-alpha (Homo sapiens) (Q13133 whole entry, looked up, the tested form may be a part): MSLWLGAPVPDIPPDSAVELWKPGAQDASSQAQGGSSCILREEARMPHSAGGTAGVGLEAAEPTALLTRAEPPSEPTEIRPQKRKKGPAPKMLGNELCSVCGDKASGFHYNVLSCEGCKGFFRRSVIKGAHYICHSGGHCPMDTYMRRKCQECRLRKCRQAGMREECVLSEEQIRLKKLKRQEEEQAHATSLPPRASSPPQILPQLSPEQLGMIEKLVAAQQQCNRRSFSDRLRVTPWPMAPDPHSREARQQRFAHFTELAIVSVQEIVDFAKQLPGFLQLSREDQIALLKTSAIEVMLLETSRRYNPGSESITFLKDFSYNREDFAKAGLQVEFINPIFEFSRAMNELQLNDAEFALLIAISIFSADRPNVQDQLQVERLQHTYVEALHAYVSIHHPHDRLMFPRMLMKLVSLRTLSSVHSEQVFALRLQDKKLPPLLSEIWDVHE
Sequence of Bile acid receptor (Homo sapiens) (Q96RI1 whole entry, looked up, the tested form may be a part): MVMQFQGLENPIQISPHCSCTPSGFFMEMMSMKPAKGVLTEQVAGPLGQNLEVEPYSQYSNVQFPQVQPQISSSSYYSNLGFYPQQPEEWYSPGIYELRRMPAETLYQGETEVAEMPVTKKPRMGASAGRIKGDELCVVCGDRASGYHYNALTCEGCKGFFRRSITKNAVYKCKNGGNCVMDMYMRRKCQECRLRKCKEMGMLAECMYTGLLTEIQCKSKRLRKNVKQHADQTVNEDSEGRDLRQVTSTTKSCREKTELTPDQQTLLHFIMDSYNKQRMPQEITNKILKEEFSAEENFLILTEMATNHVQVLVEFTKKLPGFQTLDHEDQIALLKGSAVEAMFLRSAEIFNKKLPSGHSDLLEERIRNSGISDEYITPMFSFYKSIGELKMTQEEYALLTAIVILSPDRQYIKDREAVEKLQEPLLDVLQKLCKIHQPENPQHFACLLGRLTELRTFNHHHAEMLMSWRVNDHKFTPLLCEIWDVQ
Sequence of Nuclear receptor subfamily 1 group I member 3 (Homo sapiens) (Q14994 whole entry, looked up, the tested form may be a part): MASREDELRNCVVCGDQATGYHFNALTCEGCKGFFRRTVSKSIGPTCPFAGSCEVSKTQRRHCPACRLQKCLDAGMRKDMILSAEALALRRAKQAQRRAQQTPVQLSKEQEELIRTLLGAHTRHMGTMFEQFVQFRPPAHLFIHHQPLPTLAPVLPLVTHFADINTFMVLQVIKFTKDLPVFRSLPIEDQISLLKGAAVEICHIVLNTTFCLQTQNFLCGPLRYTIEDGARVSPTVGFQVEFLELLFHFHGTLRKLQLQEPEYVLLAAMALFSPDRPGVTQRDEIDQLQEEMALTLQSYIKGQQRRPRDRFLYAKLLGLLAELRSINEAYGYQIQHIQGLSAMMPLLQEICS
Sequence of Glucocorticoid receptor (Homo sapiens) (P04150 whole entry, looked up, the tested form may be a part): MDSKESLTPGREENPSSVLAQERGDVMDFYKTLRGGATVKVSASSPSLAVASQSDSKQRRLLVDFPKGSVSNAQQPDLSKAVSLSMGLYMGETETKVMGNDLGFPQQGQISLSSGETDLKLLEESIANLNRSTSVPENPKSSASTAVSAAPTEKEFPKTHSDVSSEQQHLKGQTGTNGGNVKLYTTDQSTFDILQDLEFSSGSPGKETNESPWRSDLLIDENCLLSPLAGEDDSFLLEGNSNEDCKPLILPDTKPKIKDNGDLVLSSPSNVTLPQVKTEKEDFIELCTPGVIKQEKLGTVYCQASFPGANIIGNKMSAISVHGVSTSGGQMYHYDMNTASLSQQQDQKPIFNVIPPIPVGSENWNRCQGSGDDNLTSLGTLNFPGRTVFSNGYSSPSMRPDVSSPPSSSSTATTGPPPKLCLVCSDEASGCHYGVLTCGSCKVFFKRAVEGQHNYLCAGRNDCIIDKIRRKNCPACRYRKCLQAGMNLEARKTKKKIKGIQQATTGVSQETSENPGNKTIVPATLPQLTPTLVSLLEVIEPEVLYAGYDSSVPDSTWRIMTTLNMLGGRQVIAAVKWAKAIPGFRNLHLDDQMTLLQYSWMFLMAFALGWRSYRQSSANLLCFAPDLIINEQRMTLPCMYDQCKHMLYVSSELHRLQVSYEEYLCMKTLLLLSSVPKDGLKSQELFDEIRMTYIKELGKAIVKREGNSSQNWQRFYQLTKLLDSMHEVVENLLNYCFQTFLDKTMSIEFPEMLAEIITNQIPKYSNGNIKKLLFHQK
Sequence of Estrogen receptor (Homo sapiens) (P03372 whole entry, looked up, the tested form may be a part): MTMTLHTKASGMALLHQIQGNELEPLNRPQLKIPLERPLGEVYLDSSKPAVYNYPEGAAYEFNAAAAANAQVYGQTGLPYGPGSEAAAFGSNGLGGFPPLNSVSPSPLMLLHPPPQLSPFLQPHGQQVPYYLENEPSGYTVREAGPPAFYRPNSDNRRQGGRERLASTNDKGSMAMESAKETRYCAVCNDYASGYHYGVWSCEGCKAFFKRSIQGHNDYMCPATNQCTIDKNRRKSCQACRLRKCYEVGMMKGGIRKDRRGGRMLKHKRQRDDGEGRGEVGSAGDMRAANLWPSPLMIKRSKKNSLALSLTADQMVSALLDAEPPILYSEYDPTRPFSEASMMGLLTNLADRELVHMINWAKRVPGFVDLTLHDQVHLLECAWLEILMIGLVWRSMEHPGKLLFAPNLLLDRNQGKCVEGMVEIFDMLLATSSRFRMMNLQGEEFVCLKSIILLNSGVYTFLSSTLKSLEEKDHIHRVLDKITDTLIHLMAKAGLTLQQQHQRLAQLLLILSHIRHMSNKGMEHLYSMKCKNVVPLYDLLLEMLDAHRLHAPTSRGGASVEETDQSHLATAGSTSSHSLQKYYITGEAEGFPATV
Sequence of Nuclear receptor subfamily 4 group A member 2 (Homo sapiens) (P43354 whole entry, looked up, the tested form may be a part): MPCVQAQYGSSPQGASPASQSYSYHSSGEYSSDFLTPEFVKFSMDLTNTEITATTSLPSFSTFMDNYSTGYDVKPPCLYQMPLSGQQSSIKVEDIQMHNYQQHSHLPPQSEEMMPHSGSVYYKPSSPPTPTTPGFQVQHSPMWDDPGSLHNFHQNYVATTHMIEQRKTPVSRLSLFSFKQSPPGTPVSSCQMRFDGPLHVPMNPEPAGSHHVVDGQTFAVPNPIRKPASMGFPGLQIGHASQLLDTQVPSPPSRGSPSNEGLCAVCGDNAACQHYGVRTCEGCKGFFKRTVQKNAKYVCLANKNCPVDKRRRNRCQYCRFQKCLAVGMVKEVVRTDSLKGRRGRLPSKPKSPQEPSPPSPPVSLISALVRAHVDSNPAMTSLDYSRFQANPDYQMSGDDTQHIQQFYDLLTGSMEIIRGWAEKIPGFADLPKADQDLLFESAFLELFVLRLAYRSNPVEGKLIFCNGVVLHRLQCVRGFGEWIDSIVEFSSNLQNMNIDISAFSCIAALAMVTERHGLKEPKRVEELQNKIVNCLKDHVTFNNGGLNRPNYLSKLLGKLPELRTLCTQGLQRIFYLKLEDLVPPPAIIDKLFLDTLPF

COC(=O)c1cccc(C(=O)OC)c1
inactive: [1] | [2] | [3] | [4] | [5] | [6] | [7] | [8] | [9] | [10] | [11] | [12]

CC1=C(C=O)C(C)(C)CCC1
inactive: [1] | [2] | [3] | [4] | [5] | [6] | [7] | [13] | [10] | [14] | [15] | [12]

CCC(C)COC(=O)CC(C)C (stereo not given)
inactive: [1] | [2] | [3] | [4] | [5] | [6] | [7] | [9] | [10] | [14] | [11] | [12]

COc1ccc(N)c(C)c1
active: [1] 169 µM | [4] 100 µM
inactive: [2] | [3] | [5] | [7] | [8] | [13] | [10] | [14] | [16] | [17] | [12]

CC/C=C\C#N
inactive: [1] | [2] | [3] | [4] | [5] | [6] | [7] | [8] | [18] | [10] | [14] | [16] | [15] | [11] | [17] | [12]

CC(C)CCOC(=O)CC(C)C
inactive: [1] | [2] | [3] | [4] | [5] | [6] | [7] | [8] | [9] | [18] | [13] | [10] | [14] | [16] | [11] | [17] | [12]

COc1ccccc1NC(=O)CC(C)=O
inactive: [1] | [2] | [3] | [5] | [7] | [8] | [9] | [10] | [14] | [16] | [11] | [17] | [12]
active: [4] 68.2 µM

CCCCCCCCCCCCN1CCOCC1
inactive: [1] | [2] | [3] | [5] | [6] | [19] | [9] | [18] | [10] | [14] | [15] | [12]
active: [4] 60.6 µM | [7] 46.9 µM
